Laboratory results from PubChem BioAssay AID624331 (National Center for Advancing Translational Sciences (NCATS), 2012).
Records with an inconclusive call do not appear. A call without a number means that no potency is given here. Calls of active or inactive are those of the source. Calls follow the shape of the dose curve; as a rule, active = well fitted activation curve with a large enough effect; inconclusive = small, poorly fitted or top-dose-only effect; inactive = no such curve, though single readings can be large or run the other way.

Assay: qHTS assay for re-activators of p53 using a Luc reporter: Hit Validation with no p53 Expressed
Conditions: p53-null cells, luciferase reporter counter-screen; series mostly up to 46.1 µM
Procedure, shortened: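 Counter-screen of primary hits in a cell line not transfected with p53, in Opti-MEM with 10% FBS; compounds at several concentrations (10 mM stock, 1:5; top 46.1 µM in well), 24 h at 37 deg C, 5% CO2. Luminescence read after 10 min with Amplite reagent.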
Potency is read from the fitted curve at half-maximal effect.

Structure (SMILES)	Potency
CC(C)(C)c1ccc(NC(=O)COC(=O)c2ccc(NS(=O)(=O)c3ccc(F)c(F)c3)cc2)cc1	inactive
CN(C)C(=O)c1ccc2c(c1[N+](=O)[O-])C(=O)c1ccccc1C2=O	inactive
CC(Sc1nc(N)cc(=O)[nH]1)C(=O)NNC(=O)c1cccc(Cl)c1 (stereo not given)	inactive
CCN1C(=O)C(=O)N(CC(=O)c2cc(C)n(C3CC3)c2C)C1=O	inactive
O=C(c1ccco1)n1c(=S)nc2ccccn21	inactive
O=C(Nc1ccc(F)cc1F)c1cc2nc3c(c(C(F)(F)F)n2n1)CCCC3	5.8 µM (active)
Cc1cc(C)c2nc(NNC(=O)c3ccc(S(=O)(=O)N4CCc5ccccc5C4)cc3)sc2c1	inactive
Cc1ccc(-c2cc3nc(C)cc(NCc4ccco4)n3n2)cc1	inactive
COc1ccc(NC(=O)/C(=C\c2ccc3c(c2)OCO3)NC(C)=O)cc1	inactive
Cc1cccc2nc(CNc3ccc(F)cc3)cn12	inactive
COc1cccc(NC(=O)CSC2=C(C#N)C(c3ccco3)C3=C(CCCC3=O)N2)c1 (stereo not given)	inactive
Cc1ccc(OCC(=O)Nc2ccc(Cl)cc2)c([N+](=O)[O-])n1	inactive
O=C(Nc1nnc(-c2cccs2)o1)c1cccc(C(F)(F)F)c1	inactive
Cc1ccccc1OCC(=O)Nc1cccc2nsnc12	inactive
CN(C(=O)CSc1nnc(-c2ccco2)o1)C1CCCCC1	inactive
O=C(COc1ccccc1[N+](=O)[O-])N/N=C/c1cccc(OC(=O)c2ccc3c(c2)OCO3)c1	inactive
CS(=O)(=O)c1ccc2nc(NC(=O)CCNC(=O)c3ccccc3Cl)sc2c1	inactive
C=CCOc1c(Br)cc(CNCCCN2CCOCC2)cc1OC	inactive
Cc1ccc(NC(=O)c2cc(C)n(-c3ccccc3)c2C)cc1	inactive
CC1CCc2c(sc(NC(=O)C3=COCCO3)c2C(N)=O)C1 (stereo not given)	inactive

Structure (SMILES)	Potency
CCOc1ccc(N2C(=O)c3ccccc3NC2(C)CC)cc1 (stereo not given)	inactive
Cc1noc(C)c1C(=O)OCC(=O)N1CCc2ccccc21	inactive
O=C(/C=C\Nc1cccc(F)c1)c1ccc2c(c1)OCO2	inactive
Oc1ccc(N=Cc2c(O)ccc3ccccc23)cc1	inactive
Nc1nonc1-n1nnc(C(=O)N/N=C/c2cc(Br)ccc2O)c1CSC1=NCCS1	inactive
C/C(Cn1nnc([N+](=O)[O-])n1)=N\NC(=O)c1ccc(C)cc1	inactive
CC(=O)Nc1ccc2oc(-c3ccccc3Br)nc2c1	inactive
CCn1c(=O)c2ccccc2n(Cc2ccccc2C)c1=O	inactive
C/C(=C\C(=O)c1ccccc1)Nc1ccc2c(c1)OCO2	inactive
Clc1ccc(OCc2nc(-c3ccccn3)n[nH]2)cc1	inactive
CCOc1cc(S(=O)(=O)NC2CCCCCC2)ccc1F	inactive
COc1ccc(NC(=O)c2ccccc2)cc1	inactive
CC(C)c1ccc(NC(=O)c2snc3ccc(Cl)cc23)cc1	1.03 µM (active)
COC(=O)CSc1nc2cc(OC)ccc2cc1C#N	inactive
CN(C)c1cccc(C(=O)NNC(=O)CN2C(=O)C3CC=CCC3C2=O)c1 (stereo not given)	inactive
O=C(CSCC(=O)Nc1cccc([N+](=O)[O-])c1)Nc1ccccc1	inactive
Cn1c(Cc2cccs2)nnc1SCc1nc2ccccc2[nH]1	inactive
CN(C)CCN(CC1CCCN(Cc2ccccc2F)C1)C(=O)c1ccc(F)cc1 (stereo not given)	inactive
COC(=O)CCC(=O)COc1ccccc1C#N	inactive
COc1ccc(NC(=O)/C(Cl)=C(/Cl)S(=O)(=O)Cc2ccc(C)cc2)cn1	inactive
